The supplement of paper PMC8387472

Legend:
Experiment in all cases: fraction of edited reads among all mapped reads; higher = more Cas9 editing
Details in all cases: mESC; 2uM; 72 h treatment, harvest day 5
[1] = compound: CC(=O)O/N=C1\C(=O)N(Cc2cc(Cl)ccc2Cl)c2ccc(Cl)cc21
[2] = compound: CC(C)(C#N)c1ccc(N2C(=O)OCc3cnc4ccc(-c5cnc6ccccc6c5)cc4c32)cc1
[3] = compound: CCCCOc1c(C(=O)c2c(F)cc(C)cc2F)c[nH]c2nncc1-2
[4] = compound: CCN1CCN(CC(=O)Nc2ccc(-c3cccc4c(=O)cc(N5CCOCC5)oc34)c3sc4ccccc4c23)CC1
[5] = compound: CCc1c2c(nc3ccc(OC(=O)N4CCC(N5CCCCC5)CC4)cc13)-c1cc3c(c(=O)n1C2)COC(=O)[C@]3(O)CC [Irinotecan HCl Trihydrate]
[6] = compound: CCn1c(=O)c(-c2ccc(Cl)cc2Cl)cc2cnc(Nc3ccc(N4CCNCC4)c(F)c3)nc21
[7] = compound: CNc1ccc([N+](=O)[O-])c(Nc2ccc3[nH]ncc3c2)n1
[8] = compound: CO[C@H]1/C=C/O[C@@]2(C)Oc3c(C)c(O)c4c(O)c(c(/C=N/N5CCN(C6CCCC6)CC5)c(O)c4c3C2=O)NC(=O)/C(C)=C\C=C\[C@H](C)[C@H](O)[C@@H](C)[C@@H](O)[C@@H](C)[C@H](OC(C)=O)[C@@H]1C [Rifapentine]
[9] = compound: C[C@@H]1CN(CC(=O)Nc2ccc3c(c2)Cc2cccc(-c4cc(=O)cc(N5CCOCC5)o4)c2S3)C[C@H](C)O1
[10] = compound: Cc1cc(C)nc(SCC(=O)Nc2ncc(Cc3cccc4ccccc34)s2)n1
[11] = compound: Cc1ccc(C(=O)NCCCCCC(=O)Nc2ccccc2N)cc1
[12] = compound: Cc1cccc(CC(=O)N2CCc3c2ccc(-c2cn(C)c4ncnc(N)c24)c3F)n1
[13] = compound: NC(=O)c1ccc2nc(-c3ccc(Oc4ccc(Cl)cc4)cc3)[nH]c2c1 [Chk 2 inhibitor II (BML-277)]
[14] = compound: Nc1cc(F)ccc1NC(=O)c1ccc(CNC(=O)/C=C/c2cccnc2)cc1 [Tucidinostat (Chidamide)]
[15] = compound: Nc1nc2[nH]cc(CCc3ccc(C(=O)N[C@@H](CCC(=O)O)C(=O)O)cc3)c2c(=O)[nH]1 [Pemetrexed]
[16] = compound: Nc1ncnc2c1c(-c1cnc3[nH]ccc3c1)nn2C1CCCC1
[17] = compound: O=C(c1cccc(Cl)c1F)N1CCN(Cc2cccc(Nc3nccs3)n2)CC1
[18] = compound: O=C1Cc2c([nH]c3ccc(Br)cc23)-c2ccccc2N1 [Kenpaullone]
[19] = compound: O=c1c(-c2ccc(O)cc2)coc2cc(O)cc(O)c12 [Genistein]
[20] = compound: COc1ccccc1-c1cc(Nc2cccc(CS(N)(=O)=O)c2)ncn1

Target	fraction of edited reads among all mapped reads [1]	fraction of edited reads among all mapped reads [2]	fraction of edited reads among all mapped reads [3]	fraction of edited reads among all mapped reads [4]	fraction of edited reads among all mapped reads [5]	fraction of edited reads among all mapped reads [6]	fraction of edited reads among all mapped reads [7]	fraction of edited reads among all mapped reads [8]	fraction of edited reads among all mapped reads [9]	fraction of edited reads among all mapped reads [10]	fraction of edited reads among all mapped reads [11]	fraction of edited reads among all mapped reads [12]	fraction of edited reads among all mapped reads [13]	fraction of edited reads among all mapped reads [14]	fraction of edited reads among all mapped reads [15]	fraction of edited reads among all mapped reads [16]	fraction of edited reads among all mapped reads [17]	fraction of edited reads among all mapped reads [18]	fraction of edited reads among all mapped reads [19]	fraction of edited reads among all mapped reads [20]
43.0 (DMSO control at this site: 1-bp insertion 0.134, MH deletion 0.714, edited 0.104) AGTTTAACTTACTCCGGCCAAAAAAGAACTGCACCTCTGGAGCGGGTTAGTGGTGGTGGTA	0.15	0.143	0.151	0.0617	0.184	0.119	0.164	0.218	0.0771	0.219	0.137	0.172	0.155	0.116	0.093	0.126	0.0909	0.271	0.179	–
33.0 (DMSO control at this site: 1-bp insertion 0.008, MH deletion 0.771, edited 0.112) CATTAAGAGCAGCTGCCGGCCCCCAAGTGGACAGAGCTGGCCCTGCTGATTCAACAGTGCA	0.133	0.111	0.123	0.0458	0.162	0.115	0.126	0.211	0.0718	0.187	0.109	0.168	0.147	0.108	0.111	0.108	0.0838	0.237	0.146	0.163
5.0 (DMSO control at this site: 1-bp insertion 0.214, MH deletion 0.567, edited 0.105) CGCTGACCCGAGACCTACGCGAACCGAAATCGGCGACCGGTGCGCAAGCAGGGCTGGCGTC	0.13	0.128	0.133	0.0591	0.169	0.13	0.145	0.226	0.085	0.215	0.121	0.171	0.149	0.108	0.124	0.116	0.0928	0.248	0.157	0.163
46.0 TTAAGAGCAATGTTCACGCAACTTGAAATTATATCTGTGGTCTTCAAATTGTCTTTTGTCA	–	0.109	0.106	–	–	–	0.099	0.157	–	–	0.1	–	–	0.0602	0.136	0.105	–	–	0.116	–
35.0 (DMSO control at this site: 1-bp insertion 0.01, MH deletion 0.72, edited 0.098) CCACTTTTAGAGAGGGTGAAAATCATCAGTTATCATCAGGGCAACAAATTGCTTTCTCCTA	–	0.143	–	0.0527	0.166	0.111	0.148	0.208	0.0395	0.179	0.117	0.147	0.122	0.0981	0.104	0.108	0.0696	0.209	0.151	0.151
40.0 (DMSO control at this site: 1-bp insertion 0.072, MH deletion 0.192, edited 0.189) GCGAATCAACTGTTCAACAACAGCAGCAGCCACCTGGAGGACTACAGTGGCCTGTCCGTGT	0.203	0.198	0.224	0.0829	0.259	0.184	0.242	0.327	0.219	0.334	0.199	0.298	0.238	0.193	0.179	0.201	0.142	0.432	0.24	0.271
29.0 (DMSO control at this site: 1-bp insertion 0.084, MH deletion 0.745, edited 0.133) TTGATGAACTTCCTCTTCTTCTCATGTCTCCGGTCTCCGGTAGGCCACGTGCATGGCCACT	0.166	0.157	0.153	0.073	0.196	0.142	0.167	0.256	0.0736	0.239	0.147	0.189	0.165	0.129	0.13	0.144	0.0932	0.261	0.18	0.172
7.0 (DMSO control at this site: 1-bp insertion 0.128, MH deletion 0.374, edited 0.098) TACTCAACCGAGACCTACGCGAACCGAAATCGTATGCCGGTGCGCAAGCAGGGCTGGCGTC	0.117	0.115	0.118	0.0615	0.161	0.0955	0.135	0.19	0.0557	0.173	0.0971	0.138	0.128	0.1	0.1	0.096	0.0816	0.195	0.124	0.126
45.0 (DMSO control at this site: 1-bp insertion 0.017, MH deletion 0.666, edited 0.101) TTACACAGCATGAACTGCTAGGTGATGATGTCAGATTCGGTTTTACTAACTTCTCCAAAAA	0.115	0.112	0.119	0.0494	0.153	0.113	0.133	0.203	0.0499	0.195	0.111	0.151	0.127	0.0928	0.0998	0.0941	0.069	0.233	0.139	0.144
20.0 (DMSO control at this site: 1-bp insertion 0.349, MH deletion 0.138, edited 0.084) TACAGGTGTAGACTGGTTACGTGGCTGCGGAATTGACTGGTTACGTGGCTGCGGAATTTTG	0.0924	0.0867	0.0976	0.0384	0.115	0.0929	0.1	0.133	0.103	0.152	0.0728	0.111	0.106	0.0826	0.0835	0.117	0.0574	0.232	0.125	0.147
23.0 AGAACAAAGCGCTCATATAACGATATGGGGGGTTATGGGGGGTTGAATTGCTTCAGCACGA	–	–	–	–	–	–	0.981	–	–	–	–	–	–	–	–	–	0.94	–	–	–
26.0 (DMSO control at this site: 1-bp insertion 0.518, MH deletion 0.262, edited 0.026) AGGGCGCGCCCCACGCACTCTGCGGCAAGTCCCTCTGCGGCAAGTCCTCGGCCCGGAAGAC	0.0291	0.0255	0.0319	0.0118	0.0344	0.0242	0.0263	0.0398	0.0296	0.0413	0.0319	0.0384	0.0384	0.0295	0.0225	0.0266	0.0221	0.0413	0.0338	0.0351
8.0 GCATGCGTGTTTTGGGACAATGTAGTATACATTTGGGAGGCTCTCAGCTTTTCCCAATAAA	0.0233	0.0207	0.0186	–	–	–	–	–	–	0.021	–	–	–	0.0159	0.0154	0.0205	–	0.0456	–	–
38.0 (DMSO control at this site: 1-bp insertion 0.063, MH deletion 0.487, edited 0.17) GGGCTGGGTGCTAAAATGAGGAGCTCCAAGAAGACTGAGGTGAACCTGGAGGCCCCTGAGC	0.178	0.169	0.188	0.0737	0.243	0.147	0.206	0.26	0.107	0.27	0.178	0.197	0.187	0.181	0.167	0.146	0.128	0.316	0.198	0.204
17.0 (DMSO control at this site: 1-bp insertion 0.112, MH deletion 0.348, edited 0.058) CCATAGCGCGATAAATATGACGGCTCATCCTGTATGACGGCTCATCCTGTATCAACTGTCC	0.0666	0.0797	0.0794	0.0411	0.0882	0.0594	0.0812	0.115	0.0394	0.123	0.0669	0.086	0.0753	0.0619	0.0836	0.0703	0.0546	0.184	0.0864	0.0964
41.0 (DMSO control at this site: 1-bp insertion 0.022, MH deletion 0.754, edited 0.115) AAAGAGACAGCAGGTATGAATCCATCTTCCTGACCCTTGGGACCAGCCGGGGCAGTGAAGC	0.135	0.15	0.152	0.0542	0.19	0.126	0.162	0.23	0.0671	0.227	0.138	0.172	0.157	0.121	0.12	0.113	0.0798	0.25	0.169	0.171
19.0 (DMSO control at this site: 1-bp insertion 0.121, MH deletion 0.101, edited 0.057) TCTGCAGGGGTCGGAACCCGGGGGCTAGGGCTATCCCGGGGGCTAGGGCTATTAGCGAACC	0.0656	0.0719	0.0679	0.0342	0.0806	0.0564	0.0687	0.0905	0.0476	0.112	0.0637	0.0933	0.0726	0.0662	0.0698	0.0701	0.0542	0.141	0.0811	0.087
30.0 (DMSO control at this site: 1-bp insertion 0.074, MH deletion 0.67, edited 0.142) GAGCTGGCATGAGTATTTGTGCCACATGGCTCCCACATGGCTCCACATGCAAGTTTGAAAC	0.142	0.149	0.158	0.066	0.204	0.156	0.187	0.224	0.134	0.226	0.147	0.212	0.179	0.129	0.148	0.143	0.112	0.286	0.191	0.177
0.0 (DMSO control at this site: 1-bp insertion 0.463, MH deletion 0.339, edited 0.14) AGGATTACCGAGACCTACGCGAACCGAAATCGCTGTCCGGTGCGCAAGCAGGGCTGGCGTC	0.147	0.154	0.172	0.0626	0.218	0.155	0.203	0.274	0.15	0.241	0.152	0.222	0.17	0.139	0.149	0.173	0.122	0.329	0.187	0.213
